We go through 39 targets from the supplement of paper PMC10849652.

The full data set covers some 8,800 targets. This sample favours those with a hit. About 0.5% of all pairs of compound and target were hits.

Chain of UniProt Q12981 (Q12981 whole entry, looked up): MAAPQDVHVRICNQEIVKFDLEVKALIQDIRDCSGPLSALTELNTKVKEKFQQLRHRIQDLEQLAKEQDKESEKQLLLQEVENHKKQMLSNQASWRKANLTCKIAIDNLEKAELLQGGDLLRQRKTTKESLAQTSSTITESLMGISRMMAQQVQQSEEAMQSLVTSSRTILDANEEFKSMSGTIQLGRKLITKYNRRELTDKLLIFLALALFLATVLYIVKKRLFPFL
Chain of UniProt P50750 (P50750 whole entry, looked up): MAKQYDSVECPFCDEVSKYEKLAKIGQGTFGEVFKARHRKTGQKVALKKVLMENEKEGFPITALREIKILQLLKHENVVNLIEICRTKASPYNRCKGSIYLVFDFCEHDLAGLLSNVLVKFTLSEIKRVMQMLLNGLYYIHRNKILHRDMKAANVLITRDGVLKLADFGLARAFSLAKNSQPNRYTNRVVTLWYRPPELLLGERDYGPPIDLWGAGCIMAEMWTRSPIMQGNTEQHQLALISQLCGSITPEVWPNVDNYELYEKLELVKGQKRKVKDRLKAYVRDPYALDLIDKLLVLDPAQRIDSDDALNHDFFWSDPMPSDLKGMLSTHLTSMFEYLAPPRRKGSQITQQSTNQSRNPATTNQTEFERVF
Chain of UniProt Q8N163 (Q8N163 whole entry, looked up): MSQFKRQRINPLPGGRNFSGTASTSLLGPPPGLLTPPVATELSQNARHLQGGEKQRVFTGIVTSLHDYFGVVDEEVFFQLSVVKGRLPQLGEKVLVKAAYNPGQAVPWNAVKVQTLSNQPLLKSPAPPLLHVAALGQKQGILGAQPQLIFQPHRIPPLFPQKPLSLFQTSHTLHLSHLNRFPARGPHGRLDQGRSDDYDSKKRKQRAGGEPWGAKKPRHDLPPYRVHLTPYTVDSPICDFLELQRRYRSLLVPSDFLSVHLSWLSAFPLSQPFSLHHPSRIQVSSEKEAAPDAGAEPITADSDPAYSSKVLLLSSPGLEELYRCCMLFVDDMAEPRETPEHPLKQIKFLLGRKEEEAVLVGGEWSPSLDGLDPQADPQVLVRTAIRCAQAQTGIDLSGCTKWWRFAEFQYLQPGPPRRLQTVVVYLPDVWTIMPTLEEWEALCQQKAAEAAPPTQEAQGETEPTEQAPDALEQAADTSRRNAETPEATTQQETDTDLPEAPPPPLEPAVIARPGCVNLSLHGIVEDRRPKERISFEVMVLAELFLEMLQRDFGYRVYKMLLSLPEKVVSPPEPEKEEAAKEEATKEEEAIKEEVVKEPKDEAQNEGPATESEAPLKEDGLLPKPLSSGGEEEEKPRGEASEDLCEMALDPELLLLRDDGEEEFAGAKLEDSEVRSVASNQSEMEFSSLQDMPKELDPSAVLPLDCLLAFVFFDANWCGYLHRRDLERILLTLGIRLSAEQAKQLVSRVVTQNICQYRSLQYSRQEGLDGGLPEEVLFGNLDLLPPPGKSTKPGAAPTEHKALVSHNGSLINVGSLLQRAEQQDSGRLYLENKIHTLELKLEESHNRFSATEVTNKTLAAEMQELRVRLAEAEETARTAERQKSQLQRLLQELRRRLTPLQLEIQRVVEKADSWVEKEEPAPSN
Chain of UniProt Q14692 (Q14692 whole entry, looked up): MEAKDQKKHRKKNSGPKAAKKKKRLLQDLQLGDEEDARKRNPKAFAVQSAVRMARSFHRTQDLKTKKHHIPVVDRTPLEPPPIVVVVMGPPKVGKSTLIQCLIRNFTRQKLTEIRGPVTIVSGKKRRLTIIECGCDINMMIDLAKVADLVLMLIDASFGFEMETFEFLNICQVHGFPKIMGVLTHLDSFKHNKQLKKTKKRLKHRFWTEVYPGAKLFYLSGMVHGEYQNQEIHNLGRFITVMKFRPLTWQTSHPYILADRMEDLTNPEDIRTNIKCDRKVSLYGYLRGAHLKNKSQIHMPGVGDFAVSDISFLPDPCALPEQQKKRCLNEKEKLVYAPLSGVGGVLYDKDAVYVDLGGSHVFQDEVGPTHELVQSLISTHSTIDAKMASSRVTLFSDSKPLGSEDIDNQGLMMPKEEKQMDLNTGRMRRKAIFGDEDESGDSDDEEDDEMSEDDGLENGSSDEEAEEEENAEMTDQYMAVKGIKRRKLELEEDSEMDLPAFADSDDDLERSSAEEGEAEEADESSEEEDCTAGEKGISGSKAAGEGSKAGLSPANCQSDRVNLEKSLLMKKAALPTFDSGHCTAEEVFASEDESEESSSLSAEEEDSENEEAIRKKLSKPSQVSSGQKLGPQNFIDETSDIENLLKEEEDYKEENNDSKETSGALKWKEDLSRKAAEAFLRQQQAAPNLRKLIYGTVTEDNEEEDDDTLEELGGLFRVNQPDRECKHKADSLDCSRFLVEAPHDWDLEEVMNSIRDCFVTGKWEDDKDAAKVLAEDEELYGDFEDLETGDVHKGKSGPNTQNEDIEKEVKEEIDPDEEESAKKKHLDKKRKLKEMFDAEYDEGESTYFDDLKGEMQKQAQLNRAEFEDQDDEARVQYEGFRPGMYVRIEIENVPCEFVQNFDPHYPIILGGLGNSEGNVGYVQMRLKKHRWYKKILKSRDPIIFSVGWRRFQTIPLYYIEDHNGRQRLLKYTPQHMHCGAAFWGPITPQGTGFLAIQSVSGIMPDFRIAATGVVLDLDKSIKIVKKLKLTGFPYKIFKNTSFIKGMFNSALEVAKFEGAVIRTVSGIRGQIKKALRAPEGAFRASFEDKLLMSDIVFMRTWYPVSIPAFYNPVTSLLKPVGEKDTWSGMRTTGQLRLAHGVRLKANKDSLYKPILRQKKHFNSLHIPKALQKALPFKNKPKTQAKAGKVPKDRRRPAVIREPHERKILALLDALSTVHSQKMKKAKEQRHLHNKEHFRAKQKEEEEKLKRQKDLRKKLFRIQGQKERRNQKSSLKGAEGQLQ
Chain of UniProt Q9NW68 (Q9NW68 whole entry, looked up): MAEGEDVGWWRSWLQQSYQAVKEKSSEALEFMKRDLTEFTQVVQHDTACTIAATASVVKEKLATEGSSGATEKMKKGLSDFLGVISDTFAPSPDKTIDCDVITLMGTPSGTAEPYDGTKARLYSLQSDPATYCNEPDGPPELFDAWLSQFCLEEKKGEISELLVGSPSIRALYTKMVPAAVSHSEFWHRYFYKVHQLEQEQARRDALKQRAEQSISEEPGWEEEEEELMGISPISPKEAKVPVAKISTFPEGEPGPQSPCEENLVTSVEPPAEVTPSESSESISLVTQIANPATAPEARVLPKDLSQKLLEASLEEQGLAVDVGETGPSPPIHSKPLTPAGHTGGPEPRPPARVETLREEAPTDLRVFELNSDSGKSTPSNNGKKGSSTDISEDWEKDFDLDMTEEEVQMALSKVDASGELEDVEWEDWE
Chain of UniProt O75143 (O75143 whole entry, looked up): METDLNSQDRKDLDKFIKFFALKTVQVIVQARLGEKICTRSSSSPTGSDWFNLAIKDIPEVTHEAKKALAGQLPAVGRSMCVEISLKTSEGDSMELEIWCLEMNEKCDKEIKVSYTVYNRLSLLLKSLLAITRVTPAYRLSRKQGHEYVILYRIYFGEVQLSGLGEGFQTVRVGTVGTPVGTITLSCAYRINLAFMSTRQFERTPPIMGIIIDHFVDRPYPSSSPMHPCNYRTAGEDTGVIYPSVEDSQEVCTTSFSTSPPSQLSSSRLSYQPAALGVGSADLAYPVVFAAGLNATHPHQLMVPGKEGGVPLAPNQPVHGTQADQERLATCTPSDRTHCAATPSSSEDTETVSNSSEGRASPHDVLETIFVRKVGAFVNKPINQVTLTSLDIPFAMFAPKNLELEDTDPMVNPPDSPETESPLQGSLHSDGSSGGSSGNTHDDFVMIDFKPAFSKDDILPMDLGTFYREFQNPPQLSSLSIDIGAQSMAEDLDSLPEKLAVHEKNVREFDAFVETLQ
Chain of UniProt P21953 (P21953 whole entry, looked up): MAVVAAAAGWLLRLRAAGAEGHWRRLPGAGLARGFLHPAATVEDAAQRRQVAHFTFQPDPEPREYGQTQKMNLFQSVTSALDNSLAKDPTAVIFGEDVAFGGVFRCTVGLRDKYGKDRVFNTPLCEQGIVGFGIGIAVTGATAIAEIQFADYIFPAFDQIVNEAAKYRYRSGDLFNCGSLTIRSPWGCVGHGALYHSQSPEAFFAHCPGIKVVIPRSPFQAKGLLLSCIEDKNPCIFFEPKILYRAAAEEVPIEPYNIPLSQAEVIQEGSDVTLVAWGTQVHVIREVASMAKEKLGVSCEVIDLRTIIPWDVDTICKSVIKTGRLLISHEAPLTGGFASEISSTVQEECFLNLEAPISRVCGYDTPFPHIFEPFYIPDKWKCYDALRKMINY
Chain of UniProt O95319 (O95319 whole entry, looked up): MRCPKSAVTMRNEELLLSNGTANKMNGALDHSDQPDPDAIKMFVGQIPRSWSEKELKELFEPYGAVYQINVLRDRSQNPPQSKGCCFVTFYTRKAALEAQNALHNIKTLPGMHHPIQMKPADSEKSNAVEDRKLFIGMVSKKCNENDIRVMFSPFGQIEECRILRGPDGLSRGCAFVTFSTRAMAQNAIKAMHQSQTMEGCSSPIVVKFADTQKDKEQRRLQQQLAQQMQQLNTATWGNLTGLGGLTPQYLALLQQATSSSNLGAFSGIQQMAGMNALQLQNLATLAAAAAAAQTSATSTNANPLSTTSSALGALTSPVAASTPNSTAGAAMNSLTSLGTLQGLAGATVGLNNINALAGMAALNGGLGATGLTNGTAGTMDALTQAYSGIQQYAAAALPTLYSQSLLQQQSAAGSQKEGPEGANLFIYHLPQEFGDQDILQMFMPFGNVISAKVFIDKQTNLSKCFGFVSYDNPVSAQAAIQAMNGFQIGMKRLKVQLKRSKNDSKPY
Chain of UniProt O43709 (O43709 whole entry, looked up): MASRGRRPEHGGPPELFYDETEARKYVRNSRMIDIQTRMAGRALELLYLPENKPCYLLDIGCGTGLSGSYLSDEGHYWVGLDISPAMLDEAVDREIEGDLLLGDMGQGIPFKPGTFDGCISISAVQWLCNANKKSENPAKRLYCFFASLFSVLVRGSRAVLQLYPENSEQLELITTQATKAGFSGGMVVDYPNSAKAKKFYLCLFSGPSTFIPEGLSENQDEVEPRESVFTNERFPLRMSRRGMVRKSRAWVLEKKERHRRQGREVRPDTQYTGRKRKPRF

Compound in this experiment: Cc1cccc(CC(=O)N2CCc3c2ccc(-c2cn(C)c4ncnc(N)c24)c3F)n1
Nature of the experiment: log2 fold change, soluble protein after heating vs DMSO (PISA); higher = thermal stabilisation; K562 lysate, 10 uM; active = over 0.2 and 3.5 SD of the protein, either way, in both replicates (recomputed). The method in brief: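 To prepare the extract, K562 pellets were dounce-homogenised in PBS pH 7.4 with 1 mM MgCl2, giving crude material at 1 mg/mL protein. This was treated with 10 μM compound for 30 min, then heated in aliquots for 3 min over 48°C-58°C before pooling and addition of NP-40 to 0.5% at 4°C. Centrifugation at 21,000xg for 90 min left soluble protein in the supernatant, which TMTpro 16plex LC-MS/MS quantified with equalised channel sums. Results are log-two fold changes in thermal stability compared with solvent controls, from duplicates.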
Regarding BRD4 (UniProt O60885), the log2 fold change is -0.006 (inactive).
In the case of CAMKK1 isoform 2 (UniProt Q8N5S9) it was -0.033 (inactive).
Then ATG13 isoform 2 (UniProt O75143), with 0.137 (inactive); and ATAD1 (UniProt Q8NBU5), with 0.012 (inactive); and BSDC1 (UniProt Q9NW68), with 0.019 (inactive).
ATP5PF isoform 2 (UniProt P18859): the log2 fold change is -0.19 (inactive).
As to CAD (UniProt P27708), the log2 fold change was 0.07 (inactive).
Then CHCHD2 (UniProt Q9Y6H1), with -0.138 (inactive); and CHCHD4 isoform 2 (UniProt Q8N4Q1), with 0.198 (inactive); and CCNC (UniProt P24863), with 0.015 (inactive).
Take CELF2 isoform 3 (UniProt O95319): the log2 fold change was -0.124 (inactive).
In the case of CEP120 (UniProt Q8N960), the log2 fold change was 0.129 (inactive).
Then CCDC25 (UniProt Q86WR0), with -0.095 (inactive); and CELF1 isoform 4 (UniProt Q92879), with -0.018 (inactive).
As to BNIP1 (UniProt Q12981), the log2 fold change was -0.17 (inactive).
In the case of CHD5 (UniProt Q8TDI0) it was -0.002 (inactive); in that of ATP2B4 (UniProt P23634), 0.221 (active).
Then CANX isoform 2 (UniProt P27824), with 0.052 (inactive).
In the case of BCKDK (UniProt O14874) it was -0.003 (inactive); in that of CCAR2 (UniProt Q8N163), 0.06 (inactive); in that of CDC40 (UniProt O60508), 0.006 (inactive).
Turning to CDK5RAP2 (UniProt Q96SN8), the log2 fold change is 0.084 (inactive).
As to CD63 (UniProt P08962), the log2 fold change is 0.074 (inactive).
For the target ATR (UniProt Q13535), the log2 fold change was 0.161 (inactive).
Then CCDC47 (UniProt Q96A33), with 0.049 (inactive); and CCNA2 (UniProt P20248), with 0.049 (inactive); and CHD4 isoform 2 (UniProt Q14839), with 0.05 (inactive).
Then CENPQ (UniProt Q7L2Z9), with -0.013 (inactive); and BLM (UniProt P54132), with -0.251 (inactive).
Then ATP6V0A2 (UniProt Q9Y487), with 0.13 (inactive); and BTAF1 (UniProt O14981), with 0.093 (inactive).
Take CDC42EP4 (UniProt Q9H3Q1): the log2 fold change is 0.102 (inactive).
In the case of BMS1 (UniProt Q14692) it was 0.045 (inactive).
In the case of CDK9 isoform 2 (UniProt P50750) it was -0.056 (inactive).
In the case of C12orf45 (UniProt Q8N5I9) it was 0.072 (inactive); in that of BCKDHB (UniProt P21953), -0.017 (inactive); in that of CDC45 isoform 3 (UniProt O75419), -0.018 (inactive).
Regarding BUD23 isoform 3 (UniProt O43709), the log2 fold change is 0.152 (inactive).
Then CARD9 (UniProt Q9H257), with 0.03 (inactive).
